Holding throughout (test): NCI-60 one-dose screen, 48 h (100 = growth as untreated, 0 = no growth, -100 = all killed)
Details in all cases: 10 µM unless noted

The test system of test [1] is T-47D breast.
For test [2], the system named is BT-549 breast.
Test [3] deals with MDA-MB-435 melanoma.
The subject of test [4] is SW-620 colon.
Test [5] deals with MCF7 breast.
The test system of test [6] is HCT-116 colon.
The test system of test [7] is HCC-2998 colon.
The test system of test [8] is KM12 colon.

Compounds without any hit were thinned out: in the full panel of roughly 83,000, 20% have a hit.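 Step 1: grow cells in 96-well plates. Step 2: add test compound at a single concentration. Step 3: incubate 48 h. Step 4: record percent growth.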 Calls of active or inactive are those of the source. The calls were made as follows: active = growth percent below 10; inactive = the rest.

With `CNCCN(C)c1ccc(Nc2cc(NC3CC3)n3ncc(C#N)c3n2)cc1NC(C)=O`, the growth is -16.2% (active) in test [1]; -54.7% (active) in test [2]; 6.93% (active) in test [3]; -2.54% (active) in test [4]; -0.902% (active) in test [5]; -5.45% (active) in test [6]. Further, the growth in test [7] is 10.2% (inactive); in test [8], 8.46% (active).
For `COc1ccc([C@@H]2C(=O)N(c3cc(OC)c(OC)c(OC)c3)[C@H]2c2ccc(OC)c(O)c2)cc1`, the growth is 94.9% (inactive) in test [1]; -30.1% (active) in test [2]; -15.4% (active) in test [3]; 24.2% (inactive) in test [4]; 10.6% (inactive) in test [5]; 6.47% (active) in test [6]. The growth in test [7] is 17% (inactive); in test [8], 10.7% (inactive).
Take `CCOC(=O)c1cccnc1Nc1ccc(NC(=O)Nc2ccc(Cl)c(C(F)(F)F)c2)cc1`: the growth was -1.09% (active) in test [1]; 60.9% (inactive) in test [2]; 53.1% (inactive) in test [3]; 37.1% (inactive) in test [4]; 17.8% (inactive) in test [5]; 16.4% (inactive) in test [6]. The growth in test [7] is 50.4% (inactive); in test [8], 17.5% (inactive).
Turning to `CCOP(=O)(OCC)OC[C@]12CCC(C)(C)CC1C1=CC[C@@H]3[C@@]4(C)CCCNC(C)(C)[C@@H]4CC[C@@]3(C)[C@]1(C)CC2` (some centres not stated), the growth in test [1] is 79.2% (inactive); in test [2] it was 104% (inactive); in test [3], 90.6% (inactive); in test [4], 66.3% (inactive); in test [5], 35.1% (inactive); in test [6] it was 20.4% (inactive). Moreover, the growth is 26.6% (inactive) in test [7] and 88.7% (inactive) in test [8].
In the case of `O=C(Nc1ccc(Cl)c(C(F)(F)F)c1)Nc1ccc2oc(=O)ccc2c1`, the growth in test [1] was 8.73% (active); in test [2], 78.7% (inactive); in test [3] it was 50.3% (inactive); in test [4], 37.3% (inactive); in test [5], 11.9% (inactive); in test [6], 15.7% (inactive). For the same compound, the growth in test [7] is 29.2% (inactive); in test [8], 19.6% (inactive).
`Cc1csc(/N=C(N)/N=C(\N)c2cccnc2)n1`: the growth in test [1] was 85.5% (inactive); in test [2] it was 77.6% (inactive); in test [3] it was 6% (active); in test [4], 53.2% (inactive); in test [5] it was 82.1% (inactive); in test [6] it was 55.1% (inactive). The growth in test [7] is 90.2% (inactive); in test [8], 48.8% (inactive).
In the case of `O=C(CCl)Nc1ccc(NC(=O)c2cc(Cl)ccc2O)c(Cl)c1`, the growth in test [1] was 81.3% (inactive); in test [2], 65.8% (inactive); in test [3], 66% (inactive); in test [4] it was 35.2% (inactive); in test [5] it was 29.1% (inactive); in test [6], 39% (inactive). Also, the results for the growth in test [7] and in test [8] were 105% (inactive) and 75.8% (inactive), respectively.
As to `O=C(N/N=C\c1ccc(F)cc1)c1ccc2nc(-c3ccc(Br)cc3)[nH]c2c1`, the growth is 75.6% (inactive) in test [1]; 73.5% (inactive) in test [2]; 40.7% (inactive) in test [3]; 2.87% (active) in test [4]; 9.41% (active) in test [5]; -21% (active) in test [6]. Moreover, the growth in test [7] was 31.3% (inactive); in test [8] it was 16% (inactive).
For `CCc1cccc2c3c(sc12)C(c1ccc(F)cc1)C(C#N)=C(/N=C/c1ccc(Cl)cc1)O3` (configuration not stated), the growth in test [1] was 30.7% (inactive); in test [2], 2.79% (active); in test [3], -5.71% (active); in test [4] it was 37.6% (inactive); in test [5], 14% (inactive); in test [6], 11.4% (inactive). For the same compound, the results for the growth in test [7] and in test [8] were 10.3% (inactive) and 16.1% (inactive), respectively.
Turning to `Cc1ncn(-c2ccc(/C=N/Nc3ccnc4cc(Cl)ccc34)cc2)c1C`, the growth was -61.6% (active) in test [1]; -93.7% (active) in test [2]; -80.2% (active) in test [3]; -60.4% (active) in test [4]; -69.1% (active) in test [5]; -83.6% (active) in test [6]. Further, the figures for the growth in test [7] and in test [8] were -44.5% (active) and -25.8% (active), respectively.
Take `NC1C2CCC1CN(c1cnc(C(=O)Nc3cc(F)cc4cccnc34)cn1)C2` (configuration not stated): the growth was 34.2% (inactive) in test [1]; 94.7% (inactive) in test [2]; 75.5% (inactive) in test [3]; 25% (inactive) in test [4]; 3.24% (active) in test [5]; 15.8% (inactive) in test [6]. Moreover, the growth in test [7] was 79.3% (inactive); in test [8], 77.1% (inactive).
For the compound `FC(F)(F)c1cc(Br)cc(-c2cc(-c3ccc4c(c3)OCCO4)[nH]n2)c1`, the growth in test [1] is 66.4% (inactive); in test [2], -3.55% (active); in test [3] it was -12.3% (active); in test [4], 25.3% (inactive); in test [5], 11.4% (inactive); in test [6], 5.67% (active). Also, the growth in test [7] is 29.1% (inactive); in test [8], 12.3% (inactive).
As for `O=C1[C@@H]2Cc3c([nH]c4ccccc34)[C@H](c3ccc(Cl)cc3)N2C(=O)CN1C1CCN(Cc2ccccc2)CC1`, the growth in test [1] is 74.5% (inactive); in test [2] it was 72.1% (inactive); in test [3], 54.8% (inactive); in test [4], 61.3% (inactive); in test [5], 16.2% (inactive); in test [6], 25.5% (inactive). Further, the values for the growth in test [7] and in test [8] were 51.4% (inactive) and 57.6% (inactive), respectively.
Take `CN(C)CC(=O)Nc1nc(-c2cccc(NS(=O)(=O)c3cccc4c(N(C)C)cccc34)c2)cs1`: the growth is 56.9% (inactive) in test [1]; 87.8% (inactive) in test [2]; 99% (inactive) in test [3]; 105% (inactive) in test [4]; 68.3% (inactive) in test [5]; 80.1% (inactive) in test [6]. Besides, the figures for the growth in test [7] and in test [8] were 85.8% (inactive) and 94.1% (inactive), respectively.
